Screening results (PubChem BioAssay)
The full list was thinned out, with hits kept by preference.
Tg IFNy HTS = blocks Toxoplasma gondii growth in the presence of IFN-gamma. AID 1259416. 3.8% of 69,000 active. Toxoplasma gondii growth in IFN-gamma-treated host cells; active compounds read low. activity change, negative = inhibition, % (test concentration not listed); in the data active means activity change below about -70%, passing the limit was not always enough;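 further: host cells are HeLa cells infected with Toxoplasma gondii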
* marks the source's active call; other numbers are inactive results.

How did CN1CCN(CCn2cnc(-c3ccccc3)c2-c2cnc[nH]2)CC1 do in these assays?
Tg IFNy HTS: -2

What do the screens show for `COc1cccc(C2CCN(c3ncnc4c3CCNC4)C2)c1OC` (stereo not given)?
Tg IFNy HTS: -72*

What do the screens show for `CN(C)/N=N/c1nc[nH]c1C(N)=O`?
Tg IFNy HTS: -83*

Results for O=C1CC2(CCN(C(=O)NCc3ccc(F)cc3)CC2)Oc2ccccc21 ?
Tg IFNy HTS: 198

How did CCOc1cccc(CNc2c(C(=O)OC)c(=O)[nH]c3c(Cl)cccc23)c1 do in these assays?
Tg IFNy HTS: -82*

How did Cc1cccc(NC(=O)N2CCC3(CCC(C(=O)NCC4CC4)O3)CC2)c1 (stereo not given) do in these assays?
Tg IFNy HTS: 4

Results for Cc1ccc(S(=O)(=O)Nc2ccc3c(c2)C(=O)N([C@H](C)CO)C[C@H](C)[C@@H](CN(C)Cc2ccc(C(F)(F)F)cc2)O3)cc1 ?
Tg IFNy HTS: 14

Results for COc1ccccc1C(=O)Nc1ccc(-c2nc(-c3ccccc3)co2)cc1 ?
Tg IFNy HTS: -26

What do the screens show for `CCOc1ccccc1N(Cc1nc(-c2ccc(C)cc2)oc1C)S(=O)(=O)c1ccccc1`?
Tg IFNy HTS: -49

How did Cc1nc(CC(=O)N2CCC(c3ccccc3C(=O)O)C2)cs1 (stereo not given) do in these assays?
Tg IFNy HTS: 31

Results for CC(=O)Nc1cccc(-c2ccc(S(N)(=O)=O)s2)c1 ?
Tg IFNy HTS: -44

What do the screens show for `Cc1nccn1C(C)C(=O)NCc1cccnc1Oc1ccc(F)c(F)c1` (stereo not given)?
Tg IFNy HTS: -7

How did O=C(Nc1cnn(-c2ncc(N3CCSCC3)cn2)c1)NC1CCCC1 do in these assays?
Tg IFNy HTS: -1

How did C[C@@H]1CCCCO[C@@H](CN(C)C(=O)c2ccncc2)[C@@H](C)CN([C@H](C)CO)C(=O)c2cc(NS(=O)(=O)c3cccs3)ccc2O1 do in these assays?
Tg IFNy HTS: 12

What do the screens show for `CC(=O)N1CCC(c2cncc(Cl)n2)CC1`?
Tg IFNy HTS: -4

How did COc1ccc(C(=O)NCCc2sc(-c3ccc(Cl)cc3)nc2C)c(OC)c1 do in these assays?
Tg IFNy HTS: -70

How did Cc1cc(NC(=O)N2CCC3(CC2)CC(=O)c2ccccc2O3)ccc1Br do in these assays?
Tg IFNy HTS: -75*

How did CCC(=O)c1ccc(OCC(O)CN2CCN(c3ccccc3)CC2)cc1 (stereo not given) do in these assays?
Tg IFNy HTS: 12

How did COc1ccccc1C(=O)N1CCC2(CC1)CN(Cc1ncc[nH]1)CCN2C do in these assays?
Tg IFNy HTS: 19

What do the screens show for `CCOC(=O)c1cncc(C#CCOC(=O)Nc2ccc(OC(F)(F)F)cc2)c1`?
Tg IFNy HTS: -33

What do the screens show for `COCCN(CCOC)C(=O)c1ccc2ccc(N3CCC(C)CC3)n2c1`?
Tg IFNy HTS: -88*

What do the screens show for `Cc1ccnc(NCCNc2nc(C(C)(C)C)nc3c2cnn3C)c1`?
Tg IFNy HTS: -3

Results for Fc1ccccc1CC1CCN(Cc2ccccn2)CC1 ?
Tg IFNy HTS: -6

What do the screens show for `COc1ccc(-c2nc(C)c(CCNS(=O)(=O)c3ccc(Oc4ccccc4)cc3)s2)cc1OC`?
Tg IFNy HTS: -97*

How did Cc1cnccc1N1CCN(C(=O)c2cc3n(n2)CCN(C)C3)CC1 do in these assays?
Tg IFNy HTS: -27

What do the screens show for `Cc1occc1C(=O)N1CCC2(CC1)OC(C(=O)N1CCCC1)Cn1ccnc12` (stereo not given)?
Tg IFNy HTS: 2

What do the screens show for `CCN(Cc1ccccc1F)C(=O)c1c[nH]c(=O)[nH]1`?
Tg IFNy HTS: -2

Results for Cc1occc1C(=O)N1CC[C@@H]2OCCN(Cc3ccncc3)[C@@H]2C1 ?
Tg IFNy HTS: -52

What do the screens show for `Cc1noc(CN(C)C(=O)CSc2ccncc2)n1`?
Tg IFNy HTS: 1

What do the screens show for `CCC(CO)N(Cc1ccc(C)s1)C(=O)c1occc1C` (stereo not given)?
Tg IFNy HTS: 2

What do the screens show for `CCc1cnc(N2Cc3[nH]nc(C(=O)N(C)C)c3C2)nc1`?
Tg IFNy HTS: 57

How did CSc1scc(-c2ccc(Cl)cc2)c1C#N do in these assays?
Tg IFNy HTS: -91*

Results for NC(=O)Cc1cccc(C(=O)c2ccccc2)c1N ?
Tg IFNy HTS: 19

How did CCOc1ccccc1NC(=O)N1CCC2(CC1)NC(=O)c1ccc(Cl)cc1N2C do in these assays?
Tg IFNy HTS: 20

Results for COc1ccc(CN2COc3ccc(Cl)cc3C2)cc1 ?
Tg IFNy HTS: -89*

Results for CC(=O)OC(C)C1CCC2C3CC[C@H]4CC(=O)CCC4(C)C3CCC12C (stereo not given in full) ?
Tg IFNy HTS: -97*

Results for Cn1cc(C2COC3(CCCN(C(=O)c4ccccc4F)C3)C2)cn1 (stereo not given) ?
Tg IFNy HTS: -3

What do the screens show for `COc1ccc(F)c(-c2nc(OC)cc(OC)n2)c1`?
Tg IFNy HTS: -16

What do the screens show for `O=C(NCc1cn2ccsc2n1)c1ccccc1C1CCNC1` (stereo not given)?
Tg IFNy HTS: -3

How did NCC(=O)Nc1ccc(-c2cccc(C(F)(F)F)c2)cc1F do in these assays?
Tg IFNy HTS: -57

Results for C(=C/c1nccc2c1[nH]c1ccccc12)/c1ccc2c(c1)OCO2 ?
Tg IFNy HTS: 133

How did CCn1cnc(NC(=O)N(C)Cc2cccc3ncccc23)n1 do in these assays?
Tg IFNy HTS: -1

What do the screens show for `COC(=O)c1cc(C)nc2c1c(=O)n(Cc1nc(-c3ccc(C)cc3)oc1C)c(=O)n2C`?
Tg IFNy HTS: 6

What do the screens show for `COCCN1C(=O)N(CCc2ccccc2)C(=O)C12CCN(Cc1ccoc1)CC2`?
Tg IFNy HTS: -50

Results for Cc1cc(CN(C)Cc2nc3ccccc3n2C(C)c2ccccc2)n[nH]1 (stereo not given) ?
Tg IFNy HTS: -79*

Results for O=C1C(=O)N2C(=C1C(=O)N1CCOCC1)c1ccccc1CC21CCCCC1 ?
Tg IFNy HTS: -96*

What do the screens show for `CN1CC2(CCCN(Cc3ccsc3)CC2)OC1=O` (stereo not given)?
Tg IFNy HTS: -12

Results for CCOC(=O)c1cc(-c2ccccc2)sc1NC(=O)c1ccc(Cl)cc1 ?
Tg IFNy HTS: 17

What do the screens show for `CC(C)CCN1C2(CCN(C(=O)C3(C)CC3)C2)c2ccccc2S1(=O)=O` (stereo not given)?
Tg IFNy HTS: 69

How did CC(=O)Nc1ccc(OC(=O)c2ccccc2O)cc1 do in these assays?
Tg IFNy HTS: 8

How did C=CCn1cc([C@@H]2C[C@H](NC(C)=O)C[C@H](c3cc(F)cc(F)c3)O2)cn1 do in these assays?
Tg IFNy HTS: -44

What do the screens show for `CNC(=O)c1cc(=O)n(CC(=O)Nc2ccc(OC)cc2OC)c2ccccc12`?
Tg IFNy HTS: -2

What do the screens show for `CC(=O)N1C2CN(Cc3ccc(C)o3)CC2C[C@@H]1C(=O)NCC1CC1` (stereo not given in full)?
Tg IFNy HTS: -22

How did OCC(O)CN1CCN(c2ccccc2)CC1 (stereo not given) do in these assays?
Tg IFNy HTS: -5

Results for COCCN1CCCc2sc(C(=O)N(C)C)nc21 ?
Tg IFNy HTS: 2

How did Cc1ccc(C(=O)N2CCC3OCCCC3(COCC3CC3)C2)cn1 (stereo not given) do in these assays?
Tg IFNy HTS: 13

Results for Cc1nn(CC(C)C)cc1S(=O)(=O)N1CCN(C)C(=O)C(Cc2ccccn2)C1 (stereo not given) ?
Tg IFNy HTS: 10

Results for CCNC1CCc2c(c(C(=O)NC)nn2Cc2ccccc2)C1 (stereo not given) ?
Tg IFNy HTS: 5

How did Cc1cc(C)cc(NC(=O)CSc2nnnn2-c2ccc3c(c2)OCO3)c1 do in these assays?
Tg IFNy HTS: -13
